Screening data deposited in PubChem BioAssay by University of Kansas High Throughput Screening Laboratory.
Pf apPOL block – Pf-apPOL inhibitors, biochemical, fluorescence | Plasmodium falciparum apicoplast DNA polymerase (apPOL) | Recombinant Pf-apPOL, molecular beacon fluorescence, 1.5 h | inhibition, % at 10 µM | 210,000 compounds, 0.25% hits | AID 1794808, 2022
mHTT CaM bind – mutant huntingtin-calmodulin interaction inhibitors – biochemical, AlphaScreen, primary screen; AID 1671202, 2021; inhibition, % at 15 µM; 190,000 compounds, 3.6% hits; AlphaScreen His-mHTT/GST-CaM binding, luminescence; P42858;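 note: 0% = both proteins with DMSO and 100% = one protein alone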
Active calls of the source: *; ! = not active in a repeat. The full list was thinned out, with hits kept by preference. Cut-off read from the data, not from the text of the source: active = inhibition above about 50%; inactive = the rest.

Results for COc1ccc(CCNC(=O)Nc2cc(F)c(F)cc2Cl)cc1OC ?
Pf apPOL block: -4; mHTT CaM bind: 0

How did COc1ccc(-c2[nH]ncc2-c2ccc(F)cc2)c(O)c1 do in these assays?
Pf apPOL block: -6; mHTT CaM bind: 39

What do the screens show for `O=C(NCc1cnccn1)c1ccc(N2CCNC(c3ccccc3)C2)nc1` (centres undefined)?
Pf apPOL block: -9; mHTT CaM bind: 29

What do the screens show for `O=C1C(=O)N(Cc2ccc(Br)cc2)c2ccccc21`?
Pf apPOL block: -2; mHTT CaM bind: 70*

Results for COc1ccccc1C1C(C#N)=C(C(C#N)C#N)NC(O)(C2CC2)C1[n+]1ccc(C)cc1 (centres undefined) ?
Pf apPOL block: -14; mHTT CaM bind: 1

How did CCc1nnc(SCC(=O)Nc2cccc(C(F)(F)F)c2)nc1CC do in these assays?
Pf apPOL block: -1; mHTT CaM bind: -5

How did COc1ccc(NC(=O)C2CC(=O)N(CCc3c[nH]c4ccc(Cl)cc34)C2)c(OC)c1 (centres undefined) do in these assays?
Pf apPOL block: -3; mHTT CaM bind: 77*

How did Cn1nc(C(=O)NCc2ccccc2)c2c1CCN(C(=O)c1cccs1)C2 do in these assays?
Pf apPOL block: -14; mHTT CaM bind: 4

How did N#CC1=C(N)Oc2n[nH]c(-c3ccccn3)c2C1c1ccncc1 (centres undefined) do in these assays?
Pf apPOL block: 13; mHTT CaM bind: 53*

What do the screens show for `COc1cc(/C=C2/SC(=Nc3cc(C)cc(C)c3)NC2=O)cc([N+](=O)[O-])c1O`?
Pf apPOL block: -1; mHTT CaM bind: 54*

Results for COCCn1cc2c3c(cccc31)CN(C(=O)c1ccc(F)cc1)CC2 ?
Pf apPOL block: -1; mHTT CaM bind: 64*

What do the screens show for `CCCn1ncc(N2CCC(C(=O)Nc3ccc(OC)cc3OC)CC2)cc1=O`?
Pf apPOL block: -2; mHTT CaM bind: 20

How did CCN(CC)CCNC(=O)CSc1nc2nc(C)cc(C)n2n1 do in these assays?
Pf apPOL block: -12; mHTT CaM bind: 25

Results for COc1ccccc1C(NC(=O)C(C)C)c1ccc2cccnc2c1O (centres undefined) ?
Pf apPOL block: -1; mHTT CaM bind: 99*

What do the screens show for `Cn1cnc2ccc(-c3noc(Cc4cccs4)n3)cc21`?
Pf apPOL block: 0; mHTT CaM bind: 9

How did COc1ccc(C2=C(CN(C)C)C(c3ccccc3)c3ccccc3O2)cc1 (centres undefined) do in these assays?
Pf apPOL block: 0; mHTT CaM bind: 71*

How did COc1ccc(NC(=O)C(N)Cc2c[nH]c3ccccc23)cc1 (centres undefined) do in these assays?
Pf apPOL block: -18; mHTT CaM bind: 46

How did COc1ccc(OC)c(-c2c(C)c3cc(OCC(N)=O)ccc3oc2=O)c1 do in these assays?
Pf apPOL block: -9; mHTT CaM bind: 2

How did O=[N+]([O-])c1ccc(C2Nc3ccccc3-c3nc4ccccc4n32)cc1 (centres undefined) do in these assays?
Pf apPOL block: -3; mHTT CaM bind: 54*

What do the screens show for `CCN1CCN(C(=O)c2cnn(-c3ccc(Cl)c(Cl)c3)c2C(C)C)CC1`?
Pf apPOL block: -21; mHTT CaM bind: 39

Results for c1ccc2c(CCc3ccncc3)c[nH]c2c1 ?
Pf apPOL block: 6; mHTT CaM bind: 5

What do the screens show for `CC(C)CC(=O)N1CCN(c2nc(CN3CCCCC3)cs2)CC1`?
Pf apPOL block: 0; mHTT CaM bind: 12

What do the screens show for `O=[N+]([O-])c1ccc(Cc2ccncc2)cc1`?
Pf apPOL block: -6; mHTT CaM bind: -1

What do the screens show for `CCOc1ccccc1NC(=O)NCCC1CCN(S(=O)(=O)c2ccc(F)cc2)CC1`?
Pf apPOL block: -3; mHTT CaM bind: 26

What do the screens show for `COCC(=O)N1CCCC2(C1)Nc1ccccc1NC2=NC1CCCC1` (centres undefined)?
Pf apPOL block: -3; mHTT CaM bind: 38

What do the screens show for `Cc1ccc(CC(=O)N2CCc3c(c(-c4nc(Cc5ccccc5)no4)nn3C)C2)cc1`?
Pf apPOL block: -3; mHTT CaM bind: 4

Results for Cc1ccc(OCCn2c(SCC(N)=O)nc3ccccc32)cc1 ?
Pf apPOL block: 2; mHTT CaM bind: 17

Results for O=C(CN1N=C(c2ccc(Cl)cc2)CCC1=O)NCc1ccco1 ?
Pf apPOL block: -10; mHTT CaM bind: 0

Results for Fc1ccc(C2=CSC(N=Cc3ccco3)=NN2)cc1 ?
Pf apPOL block: 2; mHTT CaM bind: 68*

Results for CC(C)CC1C(=O)N(Cc2cn(CCC3OCCCO3)nn2)CCS(=O)(=O)N1Cc1ccc(-c2ccccc2)cc1 (centres undefined) ?
Pf apPOL block: -6; mHTT CaM bind: 54*

How did Cn1cccc1CN1CCC(c2nc(-c3ccccc3)no2)C1 (centres undefined) do in these assays?
Pf apPOL block: 2; mHTT CaM bind: 50*

What do the screens show for `Cc1ccccc1NC(=O)Cc1nc(-c2ccccn2)n[nH]1`?
Pf apPOL block: -10; mHTT CaM bind: 100*

Results for Cc1cc(N2CCN(C)CC2)nc2ccc(NC(=O)/C=C/c3ccccc3Cl)cc12 ?
Pf apPOL block: 4; mHTT CaM bind: 93*

Results for COCCC(=O)N1CCCC2(C1)Nc1ccccc1NC2=NC1CCCC1 (centres undefined) ?
Pf apPOL block: -4; mHTT CaM bind: 7

How did CCC(=O)Nc1cccnc1-c1ccc(C(=O)NCCC(C)C)cc1 do in these assays?
Pf apPOL block: 0; mHTT CaM bind: -4

Results for CC1(C)CC(N2COc3ccc4c5c(oc4c3C2)C(=O)c2ccccc2C5=O)CC(C)(C)N1 ?
Pf apPOL block: 37; mHTT CaM bind: 96*!

How did COc1ccc(NC(NC(=O)c2cccc(Cl)c2)C(Cl)(Cl)Cl)cc1 (centres undefined) do in these assays?
Pf apPOL block: -6; mHTT CaM bind: 65*

How did O=C(c1cccc(Cl)c1)N1N=C(c2ccc(Cl)cc2)CC1(O)C(F)(F)F (centres undefined) do in these assays?
Pf apPOL block: -2; mHTT CaM bind: -4

Results for O=C(Nc1nc(C(=O)N2CCN(c3ccccn3)CC2)co1)c1cccs1 ?
Pf apPOL block: 7; mHTT CaM bind: 7

What do the screens show for `CCOC(=O)Nc1ccc(C)s1`?
mHTT CaM bind: -4

Results for O=C(CSc1nc2ccccc2n1S(=O)(=O)c1cccs1)NCc1cccs1 ?
Pf apPOL block: -5; mHTT CaM bind: 12
